The values below come from PubChem BioAssay (NCATS).

Each structure is given as a SMILES string. Where “and” joins values, the source holds several entries; their conditions need not be identical. Identical values can stand only once. Inconclusive results are not listed. Entries that show only a call come without a potency. Calls of active or inactive are those of the source. Calls follow the shape of the dose curve; as a rule, active = well fitted curve in the direction sought with a large enough effect; inconclusive = small, poorly fitted or top-dose-only effect, or another doubt; inactive = no such curve, though single readings can be large; an effect the other way counts as inactive or inconclusive.

The target of one assay is Cytochrome P450 3A4 (Homo sapiens) (UniProt P08684). The assay can be described thus: qHTS Assay for Activators of Cytochrome P450 3A4 (AID 885). Also: nearly all actives have a fitted effect of over 65% in size. The settings on record: recombinant CYP3A4, Luciferin-PPXE luminescence, 60 min; series mostly up to 57.1 µM. Put shortly: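 Signal was normalized against complete inhibition by 57 uM ketoconazole. The reaction used 20nM CYP3A4 with 25uM Luciferin-PPXE, 10-min compound preincubation and a 60-min NADPH-supported step at RT.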
Chain of Cytochrome P450 3A4 (Homo sapiens) (P08684 whole entry, looked up): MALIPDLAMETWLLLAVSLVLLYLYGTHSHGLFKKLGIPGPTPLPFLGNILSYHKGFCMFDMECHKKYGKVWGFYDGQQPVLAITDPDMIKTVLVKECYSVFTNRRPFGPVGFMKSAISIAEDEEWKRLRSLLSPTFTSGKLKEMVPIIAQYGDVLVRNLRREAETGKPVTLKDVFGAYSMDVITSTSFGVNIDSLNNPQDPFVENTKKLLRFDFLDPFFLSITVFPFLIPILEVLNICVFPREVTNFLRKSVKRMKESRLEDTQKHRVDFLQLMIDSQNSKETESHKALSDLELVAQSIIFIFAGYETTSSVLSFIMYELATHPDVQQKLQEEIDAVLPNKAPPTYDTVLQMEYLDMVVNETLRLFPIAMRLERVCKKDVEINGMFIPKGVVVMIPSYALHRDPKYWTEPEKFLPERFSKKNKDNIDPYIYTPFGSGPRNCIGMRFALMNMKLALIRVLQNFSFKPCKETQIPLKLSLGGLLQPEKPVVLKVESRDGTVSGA
For the compound `COc1c(CC(=O)c2cc3c(cc2O)OC(C)(C)C(O)C3)ccc2c1C=CC(C)(C)O2` (stereo not drawn), the Potency result is “inactive”.

As to `CNC1CCC(c2ccc(Cl)c(Cl)c2)c2ccccc21` (stereo not drawn), the Potency entry was “inactive”.

On to `COc1cc(C2c3cc4c(cc3C(O)[C@H]3COC(=O)C23)OCO4)cc(OC)c1OC` (stereo partly drawn), for which the Potency result was “inactive”.

In the case of `C#CCCCCCCCCCCCC(O)CC(O)COC(C)=O` (stereo not drawn), the Potency result was “inactive”.

On to `CC(C)c1c(O)ccc2c1CCC1C(C)(C)CCC[C@@]21C` (stereo partly drawn), for which the Potency entry is “inactive”.

Consider `C/C(CCN1CCc2nc(-c3ccccc3)c(-c3ccccc3)cc2C1)=N\O[C@@H](C)c1cn([C@H](CO)Cc2ccccc2)nn1`, for which the activity change, positive = activation was -54.2% [at 11.4 µM] (inactive) and -52.4% [at 11.4 µM] (inactive).

For another assay, the target named is Cytochrome P450 2D6 (Homo sapiens) (UniProt P10635). Briefly: qHTS Assay for Inhibitors and Substrates of Cytochrome P450 2D6 (AID 891). Also: nearly all actives have a fitted effect of over 60% in size. Also: potency is read from the fitted curve at half-maximal effect. The following applies: recombinant CYP2D6, luciferin-ME EGE luminescence; series mostly up to 11.4 µM. Put shortly: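 Human CYP2D6 (5 nM) with 30 uM Luciferin-ME EGE (at Km) in 100 mM KPO4, compound preincubated 10 min, then NADPH regeneration system for 60 min at room temperature. Luciferin read by luminescence; normalized to 1.43 uM quinidine.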
Chain of Cytochrome P450 2D6 (Homo sapiens) (P10635 whole entry, looked up): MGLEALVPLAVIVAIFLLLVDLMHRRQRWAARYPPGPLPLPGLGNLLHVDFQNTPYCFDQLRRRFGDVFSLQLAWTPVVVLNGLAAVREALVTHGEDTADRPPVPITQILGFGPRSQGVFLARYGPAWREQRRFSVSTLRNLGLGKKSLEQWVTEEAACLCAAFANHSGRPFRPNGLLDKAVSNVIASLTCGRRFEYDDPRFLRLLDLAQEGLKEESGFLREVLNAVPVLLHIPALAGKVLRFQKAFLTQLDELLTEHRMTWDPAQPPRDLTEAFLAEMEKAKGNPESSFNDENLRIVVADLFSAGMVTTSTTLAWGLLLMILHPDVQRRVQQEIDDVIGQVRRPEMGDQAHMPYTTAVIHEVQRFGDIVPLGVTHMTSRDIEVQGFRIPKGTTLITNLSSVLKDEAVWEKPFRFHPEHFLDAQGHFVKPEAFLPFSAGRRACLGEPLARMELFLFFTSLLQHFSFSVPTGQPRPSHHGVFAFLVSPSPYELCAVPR
Consider `CC(=O)OC[C@H]1O[C@@H](O/N=C\[C@@H](C)[C@H](OCc2ccccc2)C(C)C)[C@H](OC(C)=O)[C@@H](OC(C)=O)[C@H]1OC(C)=O`, for which the Potency is 3.98 µM (active).

As to `COC(=O)C/C=C\[C@@H](C)[C@@H](/C=N\O[C@@H](C)CN1CCCc2nc(C)c(C)cc21)NS(=O)(=O)c1ccc(C)cc1`, the Potency is 3.16 µM (active).

Take `CO[C@@H]1COC(=O)CCC[C@@H](C)[C@H](OC)COC(=O)CCC[C@H]1C`: the Potency entry was “inactive”.

For the compound `CO[C@H]1COC(=O)CCC[C@H](C)[C@H](OC)COC(=O)C/C=C\[C@@H]1C`, the Potency entry was “inactive”.

As to `CC(C)=NOC[C@@H](O)COCc1ccco1`, the Potency entry was “inactive”.

For `CC(=O)OC[C@@H]1O[C@H](C/C=N\O[C@@H]2O[C@H](COC(C)=O)[C@@H](OC(C)=O)[C@H](OC(C)=O)[C@H]2OC(C)=O)C=C[C@@H]1OC(C)=O`, the Potency was 3.98 µM (active).

For `C#CCCCO/N=C1/[C@H]2O[C@@H]2[C@@H](O)[C@H]2[C@H]1CCn1c(=O)n(C)c(=O)n12`, the Potency result is “inactive”.

Take `C[C@@H](c1ccccc1)N1C(=O)[C@H]2[C@@H]3[C@H](O)C=CC(=O)[C@H]3CC[C@H]2C1=O`: the Potency entry was “inactive”.

In the case of `CCN1C(=O)[C@H]2[C@@H]3[C@H](O)C=CC(=O)[C@H]3CC[C@H]2C1=O`, the Potency entry is “inactive”.

`CC(C)(C)N1C(=O)[C@H]2[C@@H]3[C@H](O)[C@H](O)CC(=O)[C@H]3CC[C@H]2C1=O`: the Potency entry is “inactive”.

For the compound `CCN1C(=O)[C@H]2[C@H]3[C@H](O)[C@H](O)C/C(=N/O[C@@H]4O[C@H](COC(C)=O)[C@@H](OC(C)=O)[C@H](OC(C)=O)[C@H]4OC(C)=O)[C@@H]3CC[C@@H]2C1=O`, the Potency is 3.98 µM (active).

Turning to `CC(C)=CCC/C(C)=C/CO/N=C1/C[C@@H](O)[C@@H](O)[C@@H]2[C@@H]3C(=O)N(C(C)(C)C)C(=O)[C@H]3CC[C@H]12`, the Potency entry is “inactive”.

On to `CO[C@@H]1COC(=O)C/C=C\[C@H](C)COC(=O)[C@H](C)NC(=O)C/C=C\[C@H]1C`, for which the Potency entry was “inactive”.

For `CC(C)[C@H](NC(=O)OC(C)(C)C)[C@@H](O)CC(=O)OC(C)(C)C`, the Potency was 3.16 µM (active).

`CCOC(=O)CCN1C(=O)[C@H]2[C@H]3[C@H](O)[C@H](O)C/C(=N/O[C@@H]4O[C@@H](COC(C)=O)[C@@H](OC(C)=O)[C@@H](OC(C)=O)[C@H]4OC(C)=O)[C@@H]3CC[C@@H]2C1=O`: the Potency was 3.16 µM (active).

As to `O=C1[C@@H]2[C@H]3[C@H](O)[C@H](O)C/C(=N/OCc4ccccc4)[C@@H]3CC[C@H]2C(=O)N1c1ccc(F)cc1F`, the Potency result was “inactive”.

Consider `CO/N=C(\C)CCN1CCCc2nc(C)c(C)cc21`, for which the Potency was 3.98 µM (active).

Turning to `CC(=O)OC[C@H]1O[C@@H](ON=C(C)C)[C@H](OC(C)=O)[C@@H](OC(C)=O)[C@H]1OC(C)=O`, the Potency was 3.16 µM (active).

For the compound `CCOC(=O)N/N=C1/C[C@@H](O)[C@@H](O)[C@@H]2[C@@H]3C(=O)N(C4CCCCC4)C(=O)[C@H]3CC[C@@H]12`, the Potency entry was “inactive”.

`CCc1cc2c(nc1CC)CCN(CC/C(C)=N/O[C@@H]1O[C@H](COC(C)=O)[C@H](OC(C)=O)[C@H](OC(C)=O)[C@H]1OC(C)=O)C2`: the Potency was 3.98 µM (active).

As to `CC(=O)OC[C@@H]1O[C@@H](O/N=C2/C[C@@H](O)[C@@H](O)[C@@H]3[C@@H]4C(=O)N(Cc5ccccc5)C(=O)[C@H]4CC[C@H]23)[C@H](OC(C)=O)[C@H](OC(C)=O)[C@@H]1OC(C)=O`, the Potency is 3.16 µM (active).

As for `CCOC(=O)CCN1C(=O)[C@H]2[C@H]3[C@H](O)[C@H](O)C/C(=N/O[C@@H]4O[C@@H](COC(C)=O)[C@@H](OC(C)=O)[C@@H](OC(C)=O)[C@H]4OC(C)=O)[C@H]3CC[C@@H]2C1=O`, the Potency is 3.16 µM (active).

For the compound `CC(=O)OC[C@@H]1O[C@@H](O/N=C2/C[C@@H](O)[C@@H](O)[C@@H]3[C@@H]4C(=O)N(C5CCCCC5)C(=O)[C@H]4CC[C@H]23)[C@H](OC(C)=O)[C@H](OC(C)=O)[C@@H]1OC(C)=O`, the Potency was 3.98 µM (active).

As for `CC(=O)OC[C@@H]1O[C@@H](O/N=C2/C[C@@H](O)[C@@H](O)[C@@H]3[C@@H]4C(=O)N(Cc5ccccc5)C(=O)[C@H]4CC[C@@H]23)[C@H](OC(C)=O)[C@H](OC(C)=O)[C@@H]1OC(C)=O`, the Potency was 3.98 µM (active).

Turning to `COC(=O)C/C=C\[C@@H](C)[C@@H](/C=N\OC[C@@H](O)COCc1ccco1)OC`, the Potency entry is “inactive”.

As for `CC(C)=CCC/C(C)=C/CO/N=C1/C[C@@H](O)[C@@H](O)[C@@H]2[C@@H]3C(=O)N(C[C@@H]4CCCO4)C(=O)[C@H]3CC[C@@H]12`, the Potency result was “inactive”.

For `CC(C)c1ccc2c(c1)CC[C@@H]1[C@@](C)(CN)CCC[C@@]21C`, the Potency is 1 µM (active).

For the compound `CCOC(=O)CCN1C(=O)[C@H]2[C@@H]3[C@H](O)[C@H](O)CC(=O)[C@H]3CC[C@H]2C1=O`, the Potency entry was “inactive”.

In the case of `CO[C@@H]1COC(=O)CC=C[C@@H](C)[C@@H]2C=C[C@H](O)[C@@H](COC(=O)[C@H](C)NC(=O)CC=C[C@H]1C)O2`, the Potency result is “inactive”.

`CCOC(=O)N/N=C1/C[C@@H](O)[C@@H](O)[C@@H]2[C@@H]3C(=O)N(Cc4ccccc4)C(=O)[C@H]3CC[C@@H]12`: the Potency entry was “inactive”.

Take `CC(=O)OC[C@@H]1O[C@@H](O/N=C2/C[C@@H](O)[C@@H](O)[C@@H]3[C@H]4C(=O)N(c5ccc(F)cc5F)C(=O)[C@@H]4CC[C@H]23)[C@H](OC(C)=O)[C@H](OC(C)=O)[C@@H]1OC(C)=O`: the Potency was 3.16 µM (active).

Consider `O=C(N/N=C1/C[C@@H](O)[C@@H](O)[C@@H]2[C@@H]3C(=O)N(Cc4ccccc4)C(=O)[C@H]3CC[C@H]12)OCc1ccccc1`, for which the Potency entry was “inactive”.
